An excerpt weighted towards active compounds, which were near 4% of everything screened.
MazF activator: increases E. coli MazEF RNase cleavage of RNA; FAM/BHQ RNA-DNA oligo cleavage fluorescence, 5 h; activation, % at 20 µM; actives 0.32% (n = 350,000); AID 504720; in the data active = activation above about 50%
DUSP3 inh: DUSP3 (human) phosphatase inhibition | P51452 | recombinant VHR phosphatase, pNPP absorbance | inhibition, % at 13.3 µM | actives 0.52% (n = 290,000) | AID 1654; in the data active = inhibition above about 50%
BoNT A protease: inhibitors of Botulinum neurotoxin A light chain protease. multiplex microsphere protease substrate cleavage, flow cytometry. actives 0.17% (n = 360,000). AID 588499. inhibition, % at 10 µM; in the data active = inhibition above about 30%; inconclusive = no clear call, values can overlap the other calls
BoNT-F LC inh: inhibitors of Botulinum neurotoxin F light chain protease | Multiplex microsphere protease cleavage assay, flow cytometry | inhibition, % at 10 µM | actives 0.22% (n = 360,000); in the data active = inhibition above about 35%, passing the limit was not always enough; inconclusive = no clear call, values can overlap the other calls
Anthrax LF prot: blocks Bacillus anthracis lethal factor protease; inhibition, % at 10 µM; actives 0.12% (n = 360,000); multiplex microsphere protease cleavage assay, LF; AID 588501; in the data active = inhibition above about 30%; inconclusive = no clear call, values can overlap the other calls
Target sequence (P15917 whole entry, looked up): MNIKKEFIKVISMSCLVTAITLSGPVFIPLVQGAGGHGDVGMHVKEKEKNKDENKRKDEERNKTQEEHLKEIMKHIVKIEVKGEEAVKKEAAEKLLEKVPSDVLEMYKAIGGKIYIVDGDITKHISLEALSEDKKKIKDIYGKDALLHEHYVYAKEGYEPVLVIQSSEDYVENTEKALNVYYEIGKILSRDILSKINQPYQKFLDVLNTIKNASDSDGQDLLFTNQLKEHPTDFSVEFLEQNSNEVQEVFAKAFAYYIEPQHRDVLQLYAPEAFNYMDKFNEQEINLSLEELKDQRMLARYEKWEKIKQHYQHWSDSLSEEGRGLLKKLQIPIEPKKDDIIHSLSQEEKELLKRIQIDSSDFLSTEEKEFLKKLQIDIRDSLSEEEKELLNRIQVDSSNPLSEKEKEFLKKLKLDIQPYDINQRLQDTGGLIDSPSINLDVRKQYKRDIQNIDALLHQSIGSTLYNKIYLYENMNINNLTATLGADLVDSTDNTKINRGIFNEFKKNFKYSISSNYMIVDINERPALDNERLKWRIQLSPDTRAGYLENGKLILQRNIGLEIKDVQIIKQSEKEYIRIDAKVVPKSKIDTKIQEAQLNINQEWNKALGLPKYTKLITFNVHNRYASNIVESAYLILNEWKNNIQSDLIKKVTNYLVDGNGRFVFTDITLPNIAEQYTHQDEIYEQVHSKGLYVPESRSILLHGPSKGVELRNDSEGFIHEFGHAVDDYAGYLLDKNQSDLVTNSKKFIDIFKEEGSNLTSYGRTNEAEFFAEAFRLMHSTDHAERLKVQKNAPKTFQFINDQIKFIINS
Autofluor counter: compound fluorescence in toxin protease inhibitor counterscreen. actives 3.1% (n = 360,000). compound autofluorescence counterscreen, microsphere flow cytometry; stronger effect = higher value. fluorescence intensity (concentration not given with the values). AID 624483; in the data active = fluorescence intensity above about 16000; inconclusive = no clear call, values can overlap the other calls
BoNTA LC inh 1: BoNT/A light chain protease inhibition; multiplex microsphere protease assay, flow cytometry; shares compounds with BoNT-F LC inh; actives 3% (n = 720); inhibition, % at 10 µM; in the data active = inhibition above about 32%
BoNTF LC inh 1: inhibitors of Botulinum neurotoxin F light chain protease; 720 tested, under 10 active; AID 602140; shares compounds with BoNT-F LC inh; inhibition, % at 10 µM; multiplex microsphere protease cleavage assay, flow cytometry
LF protease CP1: Bacillus anthracis lethal factor protease inhibition | multiplex microsphere protease cleavage assay, LF | inhibition, % at 10 µM | shares compounds with BoNT-F LC inh | 720 tested, under 10 active
Large screens that a line does not name were inactive (follow-up assays come after a bar, where shown). Unless noted, no rule for the calls is given here.

CCOc1ccc2nc3sc(C(=O)N4CCOCC4)c(N)c3cc2c1	none | BoNTA LC inh 1 inactive | BoNTF LC inh 1 inactive | LF protease CP1 inactive
Cc1ccccc1C(=O)NC(C)C1CC2CCC1C2 (centres undefined)	none
COc1ccc(NC(=O)c2cc(-c3ccco3)on2)cc1	none
COc1ccc(C(=O)NCCc2ccc(C)cc2)cc1OC1CCN(C(C)=O)CC1	none
CCCC(=O)Nc1nnc(SCC(=O)NCc2ccc3c(c2)OCO3)s1	BoNT-F LC inh 39.5 | BoNTA LC inh 1 inactive | BoNTF LC inh 1 inactive | LF protease CP1 inactive
Cn1c(=S)n(/N=C/c2cccs2)c2ccccc21	none (no result: BoNT A protease, BoNT-F LC inh, Anthrax LF prot, Autofluor counter)
CC(=O)Nc1ccc(NC(=O)CCN2C(=O)c3ccccc3C2=O)cc1	none
O=C(CC1(O)C(=O)N(Cc2cccc3ccccc23)c2ccccc21)c1cccnc1 (centres undefined)	none
Nc1c(N(CCC2=CCCCC2)C(=O)c2ccc([N+](=O)[O-])o2)c(=O)[nH]c(=O)n1Cc1ccccc1	none (no result: DUSP3 inh, BoNT A protease, BoNT-F LC inh, Anthrax LF prot, Autofluor counter)
CNC(=S)N1N=C(c2cccs2)CC1c1ccc(F)cc1 (centres undefined)	BoNT-F LC inh 50.0 | BoNTA LC inh 1 inactive | BoNTF LC inh 1 inactive | LF protease CP1 inactive
Cc1cc(C)c2cc3c(N)c(C(=O)N4CCOCC4)sc3nc2c1	none | BoNTA LC inh 1 inactive | BoNTF LC inh 1 inactive | LF protease CP1 inactive
NC(N)=O	none (no result: DUSP3 inh)
Clc1cccc(OCc2nc(-c3ccncc3)no2)c1	BoNT-F LC inh 44.2 | BoNTA LC inh 1 inactive | BoNTF LC inh 1 inactive | LF protease CP1 inactive
COCCCNC(=O)c1ccc(-c2nc3ccccc3nc2-c2ccccc2)cc1	none (no result: DUSP3 inh)
Cc1ccc2[nH]c(CNC(=O)C3CCCCC3)cc2c1	BoNT A protease 93 | BoNTA LC inh 1 inactive | BoNTF LC inh 1 inactive | LF protease CP1 inactive
COc1cc(C(=O)N(C)CCOc2ccc(C)cc2)ccc1OC1CCN(C(C)=O)CC1	BoNT-F LC inh inconclusive, Anthrax LF prot 29.9 | BoNTA LC inh 1 inactive | BoNTF LC inh 1 inactive | LF protease CP1 inactive
O=C1CN(C(=O)C2CC2)c2ccccc2N1	BoNT-F LC inh 37 | BoNTA LC inh 1 inactive | BoNTF LC inh 1 inactive | LF protease CP1 inactive
Cc1cccc2cc3c(N)c(C(=O)N4CCc5ccccc54)sc3nc12	MazF activator 86 | BoNTA LC inh 1 inactive | BoNTF LC inh 1 inactive | LF protease CP1 inactive
Cn1ccc2c(-c3cccc(C=O)c3)cc3c(c21)C1CCC3C1 (centres undefined)	none (no result: MazF activator, DUSP3 inh)
CS(=O)(=O)N(CC(=O)N1CCOCC1)c1ccccc1	BoNT-F LC inh inconclusive, Anthrax LF prot 44.7 | BoNTA LC inh 1 inactive | BoNTF LC inh 1 inactive | LF protease CP1 inactive
O=[N+]([O-])c1ccc(N(c2ccccc2)c2ccccc2)cc1	BoNT A protease 58.2, Anthrax LF prot 46.7, Autofluor counter 21531 | BoNTA LC inh 1 inactive | BoNTF LC inh 1 inactive | LF protease CP1 inactive
CCOC(=O)c1cc(C(=O)c2cccs2)n2ccc(C(C)=O)cc12	BoNT A protease 35 | BoNTA LC inh 1 inactive | BoNTF LC inh 1 inactive | LF protease CP1 inactive
O=C(Nc1csnn1)OCc1ccccc1	none (no result: DUSP3 inh)
COc1cccc(S(=O)(=O)NCc2ccc(C(=O)NCC3CCCO3)cc2)c1 (centres undefined)	BoNT-F LC inh 37.7 | BoNTA LC inh 1 inactive | BoNTF LC inh 1 inactive | LF protease CP1 inactive
Cc1ccccc1OCC(=O)Nc1nnc(C2CCCCC2)s1	BoNT-F LC inh 47 | BoNTA LC inh 1 inactive | BoNTF LC inh 1 inactive | LF protease CP1 inactive
O=C(CN1C(=O)NC2(CCCCCC2)C1=O)c1ccc(F)cc1	BoNT A protease inconclusive, BoNT-F LC inh inconclusive, Anthrax LF prot inconclusive, Autofluor counter inconclusive (no result: DUSP3 inh)
CCOC(=O)C(CSCc1ccccc1)NC(=O)OC(C)(C)C (centres undefined)	none
Cc1cccc2c1NC(C)CC2C (centres undefined)	BoNT A protease 34.1, Anthrax LF prot 40.2 | BoNTA LC inh 1 inactive | BoNTF LC inh 1 inactive | LF protease CP1 inactive
CCCCNc1c(C(=O)OCC)c(=O)[nH]c2ccccc12	none
O=C(COc1ccc2ccccc2c1Br)N1CCCCC1	none
CCC(C)NC(=O)c1c(N)n(Cc2ccc3c(c2)OCO3)c2nc3ccccc3nc12 (centres undefined)	BoNT A protease 30.3 | BoNTA LC inh 1 inactive | BoNTF LC inh 1 inactive | LF protease CP1 inactive
CC(=O)Nc1ccc(NC(=O)c2sc(-c3ccccc3)nc2C)cc1	BoNT-F LC inh 42.8 | BoNTA LC inh 1 inactive | BoNTF LC inh 1 inactive | LF protease CP1 inactive
Cc1cc(=O)oc2c(CN3CCCC3)c(O)c(Cl)cc12	Anthrax LF prot 30.5 | BoNTA LC inh 1 inactive | BoNTF LC inh 1 inactive | LF protease CP1 inactive
Cc1ccc(C(=O)Nc2ccccc2C(=O)O)cc1S(=O)(=O)Nc1ccc(Br)cc1	none (no result: DUSP3 inh, BoNT A protease, BoNT-F LC inh, Anthrax LF prot, Autofluor counter) | BoNTA LC inh 1 inactive | BoNTF LC inh 1 inactive | LF protease CP1 inactive
O=C(Nc1nc(-c2ccccc2)c(-c2ccccc2)s1)c1ccc(S(=O)(=O)N2CCCC2)cc1	none | BoNTA LC inh 1 inactive | BoNTF LC inh 1 inactive | LF protease CP1 inactive
COc1cccc(C2CC(c3ccccc3)=NN2S(=O)(=O)c2ccc(C)cc2)c1OC (centres undefined)	BoNT A protease 39, BoNT-F LC inh 55, Anthrax LF prot 32, Autofluor counter 32220 | BoNTA LC inh 1 inactive | BoNTF LC inh 1 inactive | LF protease CP1 inactive
COc1cc(S(=O)(=O)N(Cc2cccs2)CC2CCCO2)ccc1-n1cnnn1 (centres undefined)	BoNT A protease inconclusive, BoNT-F LC inh 41.1 | BoNTA LC inh 1 inactive | BoNTF LC inh 1 inactive | LF protease CP1 inactive
Cc1cc(C)cc(NC(=O)CSc2nnc(-c3ccncc3)o2)c1	none (no result: DUSP3 inh)
COc1cccc(CNC(=O)C(CCSC)NS(=O)(=O)c2ccc3c(c2)oc(=O)n3C)c1 (centres undefined)	BoNT-F LC inh 37 | BoNTA LC inh 1 inactive | BoNTF LC inh 1 inactive | LF protease CP1 inactive
COc1ccc(C(=O)Nc2nc(-c3ccc([N+](=O)[O-])cc3)c(-c3ccccc3)s2)cc1	Anthrax LF prot 30.6 (no result: DUSP3 inh) | BoNTA LC inh 1 inactive | BoNTF LC inh 1 inactive | LF protease CP1 inactive
CCOc1ccccc1OCC(=O)Nc1nnc(COC)s1	BoNT A protease inconclusive, BoNT-F LC inh 53, Anthrax LF prot inconclusive, Autofluor counter inconclusive | BoNTA LC inh 1 inactive | BoNTF LC inh 1 inactive | LF protease CP1 inactive
COCc1cc(C)nc(Nc2ccccc2OC)c1C#N	Anthrax LF prot 31.6 | BoNTA LC inh 1 inactive | BoNTF LC inh 1 inactive | LF protease CP1 inactive
NS(=O)(=O)c1ccc(NCc2c(F)cccc2Cl)cc1	BoNT A protease 38, BoNT-F LC inh 46 | BoNTA LC inh 1 inactive | BoNTF LC inh 1 inactive | LF protease CP1 inactive
COc1ccc(-n2c(C)nnc2SCC(=O)N2CCOCC2)cc1	BoNT-F LC inh 47.2 | BoNTA LC inh 1 inactive | BoNTF LC inh 1 inactive | LF protease CP1 inactive
C[C@@H]1CC[C@@]2(O[C@H](CCO)C[C@@H](O)[C@@H]2O)O1	none
COc1ccc(-c2csc(/C(C#N)=C\c3ccc(O)c([N+](=O)[O-])c3)n2)cc1OC	none

High-throughput results deposited in PubChem BioAssay by several laboratories.
